Test systems include HCT-15 colon; HT29 colon; SNB-75 CNS; SNB-19 CNS; U251 CNS; PC-3 prostate; SK-MEL-5 melanoma; UACC-62 melanoma; LOX IMVI melanoma; SK-MEL-2 melanoma; EKVX NSCLC; SN12C renal; UO-31 renal; TK-10 renal; ACHN renal; CAKI-1 renal; A498 renal; CCRF-CEM leukemia; MOLT-4 leukemia; SK-MEL-28 melanoma.
Assay in all cases: NCI-60 one-dose screen, 48 h (100 = growth as untreated, 0 = no growth, -100 = all killed)
Holding throughout (conditions): 10 µM unless noted

SMILES strings stand for the structures. Compounds without any hit were thinned out: in the full panel of roughly 83,000, 20% have a hit.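 Activity criterion: percent growth below 10, measured after cells in 96-well plates were exposed to a single compound concentration for 48 hours.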 A number with no mark means an inactive call. Calls of active or inactive are those of the source.

On to `CC(C)(C)Nc1nc2c(OCCc3ccccc3)cccn2c1-c1ccc([N+](=O)[O-])cc1`, for which the growth with HCT-15 colon was 15.8%; with HT29 colon, 52.3%; in the assay on SNB-75 CNS, 88.1%; in the assay with SNB-19 CNS, 78.4%; with U251 CNS, 62.6%; in the assay on PC-3 prostate, 49.1%. For the same compound, the growth in the assay on SK-MEL-5 melanoma was 74.8%; with UACC-62 melanoma it was 57.5%; with LOX IMVI melanoma, 54.7%; in the assay with SK-MEL-2 melanoma it was 60.5%; with EKVX NSCLC it was 41.8%; with SN12C renal, 75.5%. Also, the growth in the assay with UO-31 renal was 31.6%; with TK-10 renal it was 66.5%; in the assay with ACHN renal it was 54.4%; with CAKI-1 renal it was 43.3%; with A498 renal, 97.7%; in the assay on CCRF-CEM leukemia, 53.7%. The growth in the assay with MOLT-4 leukemia is 18.1%.

In the case of `O=C(CCCCCCNC(=O)C(O)(O)C(F)(F)F)Nc1ncc(-c2ccccc2)s1`, the growth in the assay on HCT-15 colon was 2.35% (active); in the assay on HT29 colon, 4.15% (active); in the assay with SNB-75 CNS, 35.1%; with SNB-19 CNS, 6.24% (active); with U251 CNS, -62.6% (active); in the assay on PC-3 prostate, 22.7%. Also, the growth is -67.2% (active) in the assay on SK-MEL-5 melanoma; -76.6% (active) in the assay with UACC-62 melanoma; -78.2% (active) in the assay on LOX IMVI melanoma; -19.6% (active) with SK-MEL-28 melanoma; -23.3% (active) in the assay with SK-MEL-2 melanoma; 20.8% in the assay with EKVX NSCLC. Moreover, the growth was 2.31% (active) in the assay with SN12C renal; -27.9% (active) in the assay on UO-31 renal; -53.1% (active) in the assay on ACHN renal; -40.4% (active) with CAKI-1 renal; -41.8% (active) in the assay on A498 renal; 22.5% in the assay with CCRF-CEM leukemia. In the assay with MOLT-4 leukemia, the growth is 5.09% (active).

With `Clc1ccc2c(N/N=C/c3c[nH]c4ccccc34)ccnc2c1`, the growth was -82.7% (active) in the assay on HCT-15 colon; -72.3% (active) with HT29 colon; -96.2% (active) in the assay with SNB-75 CNS; -92.4% (active) with SNB-19 CNS; -84.1% (active) in the assay on U251 CNS; -81% (active) with PC-3 prostate. The growth with SK-MEL-5 melanoma is -98.4% (active); with UACC-62 melanoma, -61.7% (active); with LOX IMVI melanoma it was -92.9% (active); with SK-MEL-28 melanoma it was -92.7% (active); with SK-MEL-2 melanoma, -82.2% (active); in the assay with EKVX NSCLC it was -79.3% (active). Further, the growth in the assay on SN12C renal is -77.2% (active); in the assay with UO-31 renal it was -95.1% (active); in the assay with ACHN renal, -98.1% (active); in the assay with CAKI-1 renal it was -97.5% (active); in the assay with CCRF-CEM leukemia, -10% (active); with MOLT-4 leukemia, -48.5% (active).

Take `CCCCc1nc2c(N)nc3ccccc3c2n1Cc1cccc(CN)c1`: the growth in the assay on HCT-15 colon is 55.9%; with HT29 colon, 17.4%; in the assay with SNB-75 CNS it was 15.1%; with SNB-19 CNS, 63.2%; with U251 CNS, 38.5%; with PC-3 prostate, 53.3%. Moreover, the growth with SK-MEL-5 melanoma was 55%; in the assay with UACC-62 melanoma, 76.3%; in the assay with LOX IMVI melanoma it was 18.1%; with SK-MEL-2 melanoma, 79.4%; in the assay with EKVX NSCLC, 77%; in the assay with SN12C renal, 68.9%. In addition, the growth in the assay with UO-31 renal is 70.5%; in the assay with TK-10 renal it was 89.9%; with ACHN renal it was 65%; in the assay with CAKI-1 renal it was 14.2%; in the assay with A498 renal, 16.3%; in the assay on CCRF-CEM leukemia it was 23.9%. Further, the growth with MOLT-4 leukemia was 33.9%.

Regarding `O=C(/C=C/C=C/c1csc(Br)n1)NO`, the growth in the assay on HCT-15 colon was 94.5%; with HT29 colon it was 94.5%; in the assay with SNB-75 CNS, 75.6%; in the assay with SNB-19 CNS it was 94.4%; in the assay on U251 CNS, 98.6%; in the assay with PC-3 prostate, 84.8%. For the same compound, the growth is 96% in the assay with SK-MEL-5 melanoma; 84.8% with UACC-62 melanoma; -31.7% (active) in the assay with LOX IMVI melanoma; 102% in the assay on SK-MEL-28 melanoma; 109% in the assay on SK-MEL-2 melanoma; 102% in the assay on EKVX NSCLC. Besides, the growth with SN12C renal is 95.1%; in the assay with UO-31 renal it was 71.9%; in the assay with ACHN renal, 92.6%; in the assay with CAKI-1 renal it was 83.9%; with A498 renal it was 92.8%; in the assay with CCRF-CEM leukemia it was 43.1%. The growth in the assay on MOLT-4 leukemia was 75.3%.

Turning to `O=C(CCCCCCN1CC(=O)N2[C@@H](c3ccc(Cl)s3)c3[nH]c4ccccc4c3C[C@H]2C1=O)NO`, the growth is 77.1% in the assay with HCT-15 colon; 38.9% in the assay on HT29 colon; 22.5% in the assay with SNB-75 CNS; 52.2% with SNB-19 CNS; 50.3% with U251 CNS; 47.4% with PC-3 prostate. For the same compound, the growth with SK-MEL-5 melanoma was 19.7%; in the assay with UACC-62 melanoma, 21.9%; in the assay on LOX IMVI melanoma it was -62.7% (active); in the assay with SK-MEL-2 melanoma it was 59.9%; in the assay with EKVX NSCLC, 49.1%; in the assay on SN12C renal, 72.7%. Besides, the growth is 57.8% in the assay on UO-31 renal; 43.4% in the assay on TK-10 renal; 66.8% in the assay with ACHN renal; 48.8% in the assay with CAKI-1 renal; 72.8% in the assay on A498 renal; 16.7% in the assay on CCRF-CEM leukemia. Besides, the growth in the assay on MOLT-4 leukemia is 11.2%.

Regarding `COc1ccc2c(c1)c(-c1nnc(N)nc1-c1c[nH]c3ccc(F)cc13)cn2C`, the growth in the assay with HCT-15 colon was 27.7%; in the assay with HT29 colon it was 11.1%; with SNB-75 CNS, 24.3%; with SNB-19 CNS, 45.2%; in the assay on U251 CNS, 34.5%; in the assay with PC-3 prostate, 51.2%. Further, the growth is 35.4% in the assay on SK-MEL-5 melanoma; 35.9% in the assay with UACC-62 melanoma; 42.7% in the assay with LOX IMVI melanoma; 67.5% in the assay with SK-MEL-28 melanoma; 36.3% in the assay with SK-MEL-2 melanoma; 55.5% in the assay on EKVX NSCLC. The growth in the assay with SN12C renal is 69.5%; in the assay with UO-31 renal it was 75.6%; with ACHN renal it was 64.5%; with CAKI-1 renal, 41.6%; in the assay on A498 renal it was 27.5%; with CCRF-CEM leukemia, 22.3%. Further, the growth in the assay with MOLT-4 leukemia was 26.2%.

For `COC(=O)CCSC1=C(C)C(=O)c2ccccc2C1=O`, the growth was 58.5% with HCT-15 colon; 110% with HT29 colon; 89.6% with SNB-75 CNS; 96.5% in the assay on SNB-19 CNS; 85.1% in the assay with U251 CNS; 72.6% with PC-3 prostate. The growth in the assay on SK-MEL-5 melanoma was 84.2%; in the assay on UACC-62 melanoma it was 70.9%; in the assay with LOX IMVI melanoma it was 52.2%; with SK-MEL-28 melanoma it was 106%; in the assay with SK-MEL-2 melanoma it was 107%; with EKVX NSCLC, 74.2%. Also, the growth in the assay on SN12C renal was 92.5%; with UO-31 renal it was 64.6%; in the assay with ACHN renal, 82.6%; in the assay on CAKI-1 renal, 80.4%; in the assay with A498 renal it was 116%; with CCRF-CEM leukemia, 45.7%. Further, the growth in the assay on MOLT-4 leukemia is 31.8%.

The values are drawn from PubChem BioAssay (NCI).
